PubChem BioAssay (NCATS)
Where “and” joins values, the source holds several entries; their conditions need not be identical. Equal values may be shown once. Records with an inconclusive call do not appear. A call without a number means that no potency is given here. Calls of active or inactive are those of the source. Calls follow the shape of the dose curve; as a rule, active = well fitted curve in the direction sought with a large enough effect; inconclusive = small, poorly fitted or top-dose-only effect, or another doubt; inactive = no such curve, though single readings can be large; an effect the other way counts as inactive or inconclusive.

Tests used:
[1] = Identifying Small Molecule Inhibitors of Pancreatic Cancer Stem Cells (SN12C, Spheroid) (AID 1259360); conditions: Potency: SN12C spheroid viability; also: potency is read from the fitted curve at half-maximal effect
Procedure, shortened: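 Luminescent ATP readout (CellTiter-Glo) quantifies surviving cells after a 48 h drug incubation. Normalization uses DMSO wells as no inhibition and media-only wells as full inhibition; bortezomib served as positive control.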

[2] = P-glycoprotein substrates identified in KB-3-1 adenocarcinoma cell line, qHTS therapeutic library screen (AID 1346986); also: nearly all actives have a fitted effect of over 60% in size;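 also: potency is read from the fitted curve at half-maximal effect; potency is for cytotoxicity meaning loss of cell viability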
Procedure, shortened: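 72 h cell-killing screen, 500 cells/well, CellTiter-Glo luminescence. Paired lines KB-3-1/KB-8-5-11; P-gp dependence checked by tariquidar co-treatment and HEK-293 MDR-19 versus empty-vector cells.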

[3] = qHTS of pediatric cancer cell lines to identify multiple opportunities for drug repurposing: Primary screen for TC32 cells (AID 1347089); also: nearly all actives have a fitted effect of over 60% in size; also: potency is read from the fitted curve at half-maximal effect
Procedure, shortened: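 TC32 cells, 500-1,000/well in growth medium, compound-treated 48 h at 37 °C; viability from CellTiter-Glo luminescence. Primary screen: MIPE 11-point (0.78 nM–46 µM final), NPC 8-point (0.59 nM–46 µM final); confirmatory at 11-point dilutions.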

[4] = qHTS of pediatric cancer cell lines to identify multiple opportunities for drug repurposing: Primary screen for DAOY cells (AID 1347090); also: nearly all actives have a fitted effect of over 55% in size; also: potency is read from the fitted curve at half-maximal effect
Procedure, shortened: (§1)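 Eight- or eleven-point concentration series, 48 h treatment at 37 degrees C in growth media; readout CellTiter-Glo luminescence. Potency and efficacy were taken from the concentration-response curves.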

[5] = qHTS of pediatric cancer cell lines to identify multiple opportunities for drug repurposing: Primary screen for SJ-GBM2 cells (AID 1347091); also: potency is read from the fitted curve at half-maximal effect
Procedure, shortened: as §1

[6] = qHTS of pediatric cancer cell lines to identify multiple opportunities for drug repurposing: Primary screen for A673 cells (AID 1347092); also: nearly all actives have a fitted effect of over 45% in size; also: potency is read from the fitted curve at half-maximal effect
Procedure, shortened: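 A673 cells (500-1,000 cells/well) were treated 48 hours at 37 degrees C with compounds at 11-point (0.78 nM to 46 µM) or 8-point (0.59 nM to 46 µM) dilutions. Viability read by CellTiter-Glo luminescence; concentration-response curves fitted.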

[7] = qHTS of pediatric cancer cell lines to identify multiple opportunities for drug repurposing: Primary screen for SK-N-MC cells (AID 1347093); also: potency is read from the fitted curve at half-maximal effect
Procedure, shortened: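 Metabolically active cells were quantified by ATP-dependent luminescence (CellTiter-Glo, 15 min at room temperature) following 48 h treatment. Cells had been plated at 500-1,000 per well and settled for 5 h beforehand.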

[8] = P-glycoprotein substrates identified in KB-8-5-11 adenocarcinoma cell line, qHTS therapeutic library screen (AID 1346987); also: nearly all actives have a fitted effect of over 65% in size; also: potency is read from the fitted curve at half-maximal effect
Procedure, shortened: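 Compounds are pinned in dose-response onto KB-8-5-11 cells (500 cells/well, colchicine-free medium) and left 72 h at 37 degree C. CellTiter-Glo luminescence then yields AC50 values.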

[9] = NS1 protein of Zika virus - qHTS assay to identify small molecule inhibitors in human HEK 293 cells (AID 1347053); also: nearly all actives have a fitted effect of over 55% in size; also: potency is read from the fitted curve at half-maximal effect
Procedure, shortened: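 TR-FRET signal from two anti-ZIKV NS1 antibodies quantified NS1 in HEK 293 cells 24 h after MR766 infection at MOI = 0.5; compounds were added 1 h before virus. Uninfected cells and infected cells defined the NS1 normalization range.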

[10] = qHTS of pediatric cancer cell lines to identify multiple opportunities for drug repurposing: Primary screen for BT-37 cells (AID 1347094); also: potency is read from the fitted curve at half-maximal effect
Procedure, shortened: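 Luminescence from CellTiter-Glo served as readout of metabolically active cells after 48 h compound exposure. Titrations: MIPE 11-point, from 0.78 nM; NPC 8-point, from 0.59 nM (final). Concentration-response curves came straight from the primary screen.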

[11] = Identifying Small Molecule Inhibitors of Pancreatic Cancer Stem Cells (A278, Adherent) (AID 1259361);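 also: viability read after 48 h compound exposure; nearly all actives have a fitted effect of over 35% in size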
Procedure, shortened: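 Viability is scored by CellTiter-Glo luminescence 48 h after dosing, expressed as percent activity against vehicle and no-cell references. Spheroid formats rely on cells cultured 14 days in stem cell media beforehand.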

Row | Structure (SMILES) | Potency [1] | Potency [2] | Potency [3] | Potency [4] | Potency [5] | Potency [6] | Potency [7] | Potency [8] | Potency [9] | Potency [10] | IC50 (viability decrease) [11]
1 | CNc1nccc(-c2cccnc2Oc2cc(C(=O)Nc3cccc(C(F)(F)F)c3)ccc2C)n1 | 18.7 µM (active) | inactive | inactive | 14.8 µM (active) | 9.35 µM (active) | 2.96 µM (active) | 3.72 µM (active) | – | – | – | –
2 | C[C@]1(CO)CN(c2cc(C(=O)Nc3ccc4c(c3)-c3c(c(C(N)=O)nn3-c3ccc(F)cc3)CC4)c(Cl)cn2)C[C@@]1(C)CO | inactive | 5.8 µM (active) | 18.6 µM (active) | 11.8 µM (active) | 6.62 µM (active) | 9.35 µM (active) | 1.48 µM (active) | inactive | 4.69 µM (active) | 5.44 µM (active) | –
3 | Cc1cc(Nc2cc(N3CCN(C)CC3)nc(Sc3ccc(NC(=O)C4CC4)cc3)n2)n[nH]1 | inactive | 0.231 µM (active) | – | – | – | 11.8 µM (active) | 0.418 µM (active) | – | 9.35 µM (active) | inactive | –
4 | CCCCc1nc2cc(C=CC(=O)NO)ccc2n1CCN(CC)CC | – | – | 5.87 µM (active) | 3.72 µM (active) | 0.469 µM (active) | 0.118 µM (active) | 0.0296 µM (active) | 7.43 µM (active) | inactive | 0.0485 µM (active) | 1.18 µM (active)
5 | CC(C)Nc1cc(C(F)(F)F)cc2nc(NC(=O)c3cccnc3)nn12 | – | inactive | inactive | inactive | – | – | 16.6 µM (active) | inactive | inactive | inactive | –
6 | Cc1c(Cn2c(C)nc3c(C(=O)O)cc(N4CCOCC4)cc32)cccc1C(F)(F)F | – | inactive | inactive | 7.43 µM (active) | inactive | – | 0.059 µM (active) | inactive | inactive | inactive | –
7 | O=C(Nc1cn[nH]c1-c1nc2ccc(CN3CCOCC3)cc2[nH]1)NC1CC1 | – | 1.16 µM (active) | – | 3.72 µM (active) | 0.59 µM (active) | 1.48 µM (active) | 0.059 µM (active) | inactive | 9.35 µM (active) | 12.2 µM (active) | –
8 | O=c1[nH]c(=O)n(C2CCCO2)cc1F (configuration not stated) | – | inactive | – | – | inactive | inactive | inactive | inactive | inactive | inactive | –
9 | Cc1ccc(S(=O)(=O)Nc2cc(Cl)ccc2C(=O)Nc2nc(-c3ccccc3)cs2)cc1 | – | – | inactive | – | 7.43 µM (active) | – | 7.43 µM (active) | – | – | 17.2 µM (active) | 3.72 µM (active)
10 | O=C(O)CCCc1c[nH]c2ccccc12 | – | inactive | inactive | inactive | – | inactive | inactive | inactive | inactive | – | –
11 | C#Cc1cccc(Nc2ncnc3cc(OC)c(OCCCCCCC(=O)NO)cc23)c1 | – | – | 5.23 µM (active) | 0.059 µM (active) | 0.118 µM (active) | 0.0093 µM (active) | 0.0118 µM (active) | – | inactive | 0.611 µM (active) | 1.18 µM (active)
12 | CN(C)CC(C)(C)CNc1nn2c(-c3ccccc3)nnc2cc1C1CCC1 | – | inactive | – | – | 1.18 µM (active) | 0.743 µM (active) | 0.469 µM (active) | inactive | inactive | 0.863 µM (active) | –
13 | CC(C)(C)c1cc(NC(=O)Nc2ccc(-c3cn4c(n3)sc3cc(OCCN5CCOCC5)ccc34)cc2)no1 | – | – | inactive | – | 14.8 µM (active) | – | 0.743 µM (active) | – | inactive | – | 10.5 µM (active)
14 | CCOc1ccccc1OCCNC(C)Cc1ccc(OC)c(S(N)(=O)=O)c1 (configuration not stated) | – | inactive | inactive | inactive | inactive | inactive | inactive | inactive | inactive | inactive | –
15 | CCCn1c(=O)c2[nH]c(-c3cnn(Cc4cccc(C(F)(F)F)c4)c3)nc2n(CC)c1=O | – | inactive | inactive | inactive | – | – | – | inactive | inactive | – | –
16 | CC(O)C1C(=O)N2C(C(=O)O)=C(SC3CNC(C(=O)N(C)C)C3)C(C)C12 (configuration not stated) | – | inactive | inactive | inactive | inactive | inactive | inactive | inactive | inactive | inactive | –
17 | c1nc2nc(Nc3ccc(N4CCOCC4)cc3)nc(NC3CCCCC3)c2[nH]1 | – | 1.3 µM (active) | 4.66 µM (active) | – | 1.48 µM (active) | 4.69 µM (active) | 0.935 µM (active) | 5.26 µM (active) and 632 nM (active) and 1.16 µM (active) | – | 21.7 µM (active) | –
18 | CCNC(=O)Nc1ccc2ncc(Nc3ccc(C)cc3)nc2n1 | – | inactive | – | – | – | – | 0.0053 µM (active) | inactive | inactive | 24.3 µM (active) | –
19 | Clc1cccc(-c2nnnn2Cc2cccnc2)c1Cl | – | inactive | inactive | inactive | inactive | inactive | – | inactive | inactive | inactive | –
